Sampled rows, rich in hits. Any-hit rate of the full collection: about 3%.
BCR signal inh: chronic active BCR signaling inhibition; ABC-DLBCL IkBa-CBG/CBR reporter, luminescence ratio, 4 h; Potency, µM (highest dose often 46.1 µM), inactives show at the highest dose activity change, negative = inhibition, actives largely listed as inhibitors; 340,000 compounds, 0.05% hits; AID 493014; active = well fitted inhibition curve with a large enough effect in the signal ratio, with a control signal flat, not every such curve was filed as active; inconclusive = small, poorly fitted or top-dose-only effect, or effect the other way, or a change in a side signal; the % refers to the signal ratio;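 note: potency is the fitted concentration of half-maximal effect; plate controls were basal doxycycline-induced cells for no effect and cells given 10 µM MG132 for full effect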
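TMD8 human ABC-DLBCL cells with doxycycline-inducible IκBα–green luciferase fusion and unfused red luciferase, in 0.5% FBS medium; compounds up to 46 uM, 4 h at 37C. Green/red luminescence ratio, filter-overlap corrected, fitted to concentration-response curves.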
KCNH2 WT inh: inhibitors of human wildtype KCNH2 potassium channel | activity change, % at 1.84 µM | AID 720551 | U2OS, BacMam KCNH2, thallium flux FluxOr; stronger effect = lower value | 340,000 compounds, 0.37% hits | Q12809;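 active = maximum activity change below -70%; inconclusive = maximum activity change between -70% and -50%; inactive = maximum activity change above -50%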; note: % is set by controls: 0 for no effect and ±100 for the full control effect
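U2OS cells transduced with wild-type KCNH2 virus are loaded with FluxOr dye for 45 min, and thallium flux is measured in kinetic reads before and after stimulation buffer. Rate constants are normalized to DMSO controls.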
KCNH2 3.1 inh: blocks the human KCNH2 3.1 channel isoform. activity change, % (tested at about 1.8 µM). U2OS KCNH2 3.1, thallium flux FluxOr; stronger effect = lower value. AID 720553. 340,000 compounds, 0.95% hits;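 active = maximum activity change below -70%; inconclusive = maximum activity change from -70% to -50%; inactive = maximum activity change above -50%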;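 note: thallium influx rate constant from kinetic fluorescence after stimulation buffer; % is set by controls: 0 for no effect and ±100 for the full control effect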
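Thallium flux read-out: FluxOr dye with Red40 quencher in HBSS/HEPES, 45 min at RT. Rate constants from kinetic reads were normalized to positive and negative DMSO controls. Cells: U2OS virally expressing the 3.1 isoform.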
ClpP mod: qHTS Assay for Activators of ClpP. 340,000 compounds, 1.9% hits. Potency, µM (highest dose often 57.5 µM), for inactives: at the highest dose activity change, negative = active. purified B. subtilis ClpP, FRET peptide cleavage, 20 min; active = well fitted falling curve with a large enough effect; inconclusive = small, poorly fitted or top-dose-only effect; inactive = no such curve, though single readings can be large or run the other way; note: potency is the fitted concentration of half-maximal effect; the source files actives as falling curves though it sought activators and does not explain the sign; nearly all actives have a fitted effect of over 65% in size
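FRET quenching reversal measured ClpP activation: 10 microg/mL B. subtilis ClpP at pH 8 with the FRET-FV decapeptide, read at 430 nm after 320 nm excitation. The 20-min minus 0-min signal was scaled between DMSO/no-enzyme wells and ADEP (5.8 microM final).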
LDHA block: inhibitors of human lactate dehydrogenase A | P00338 | purified LDHA, NADH/diaphorase-resazurin fluorescence; stronger effect = lower value | activity change, % (values are at about 110 or 230 µM) | 480,000 compounds, 0.15% hits | AID 1347041; in the data active = activity change below about -30%; inconclusive = mostly about -25% to -30%;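 note: plate controls were DMSO wells for no effect and wells without enzyme for full effect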
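Resorufin fluorescence (ex540/em590), read at 0 and 20 min after diaphorase/resazurin addition, reports the NADH left after a 5 min room-temperature reaction of 2 nM human LDH5 with 0.06 mM NADH and 0.2 mM pyruvate.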
12-LOX inh: ALOX12 (human) lipoxygenase inhibition; AID 1671190; Potency, µM (top dose mostly 108 µM), without a hit: at the highest dose activity change, negative = inhibition, most hits filed as inhibitors; 580,000 compounds, 1.1% hits; purified 12hLO, xylenol orange hydroperoxide absorbance; active = well fitted inhibition curve with a large enough effect; inconclusive = small, poorly fitted or top-dose-only effect, or another doubt; inactive = no such curve, though single readings can be large or run the other way; note: potency is the fitted concentration of half-maximal effect; % is set by controls: 0 for no effect and ±100 for the full control effect
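Purified human 12hLO at 150 nM in 25 mM Hepes, 0.01% Triton X-100, pH 7.0, preincubated 15 min at room temperature with compound. Reaction started with 40 uM arachidonic acid, 30 min at room temperature. Hydroperoxide measured by Fe-xylenol orange, 573/405 nm absorbance ratio.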
* hit, by the source's call; ? = inconclusive; nt = no result given; [ ] = remark or other dose.

SMILES	BCR signal inh	KCNH2 WT inh	KCNH2 3.1 inh	ClpP mod	LDHA block	12-LOX inh
CC(=O)c1ccc(OCc2ccc(Cl)cc2Cl)cc1	nt	nt	nt	nt	0	-6%
CC(=O)C1=C(C)NC(SCC(=O)c2ccc(Cl)cc2)=C(C#N)C1CC(C)C (stereo not given)	-13%	0	-25	25µM*	-1	-14%
COc1ccc2[nH]c(=O)c(C(c3nnnn3C3CCCC3)N3CCN(Cc4ccc5c(c4)OCO5)CC3)cc2c1 (stereo not given)	?	17	4	28µM*	1	-5%
CCCCC1(CC(=O)OC)C(=O)N(c2ccccc2)N(c2ccccc2)C1=O	0%	3	-5	28µM*	-3	15%
O=C1Cc2cccc3cccc1c23	?	-13	-2	22µM*	1	-24%
Cc1cccc(-n2nc(C)c(C(=O)N(C)Cc3ccccc3)c2-n2cccc2)c1	nt	nt	nt	nt	5	?
CCCCNC(=S)NCCCC	nt	nt	nt	nt	1	?
CC(=O)Oc1ccc2c(C)cc(=O)oc2c1C(=O)c1ccccc1	-13%	10	7	2%	-35*	-20%
C/C(=N\NC(=S)NC(C)C)c1ccccc1	?	1	26	-1%	-8	?
Cn1c(=O)c2c(ncn2CC(=O)N2CCOCC2)n(C)c1=O	-9%	9	12	32µM*	-6	-12%
c1ccc(C2=NCCCN2)cc1	0%	29	4	-1%	-11	9%
O=C(O)c1nc(NCCc2ccccc2)ncc1Cl	8%	-113*	-180*	nt	-3	-16%
Cc1ccccc1C(C)NC(=O)CSc1nc2cc([N+](=O)[O-])ccc2o1 (stereo not given)	nt	nt	nt	nt	-5	25µM*
CNC(=O)CN(C)S(=O)(=O)N1CCCC(C)C1 (stereo not given)	nt	nt	nt	nt	10	7%
O=C(/C=C/c1cc([N+](=O)[O-])ccc1OC(F)F)Nc1cccc(OC(F)F)c1	-6%	-158*	-4	-2%	-6	?
Cc1ccc(S(=O)(=O)NNC(=O)c2sccc2-n2cccc2)cc1	20%	1	1	1%	1	32µM*
COCCN1C(=O)[C@@H]2C[C@@H](CN2Cc2cccc(OC)c2)Oc2ccccc21	nt	nt	nt	nt	nt	-1%[176 µM]
O=C(C(Sc1nnc(-c2ccncc2)n1-c1ccc(Cl)cc1)c1ccccc1)N1CCCC1 (stereo not given)	nt	nt	nt	nt	-3	-8%
O=C(Nc1ccc(F)c(Cl)c1)C1CCCN(c2ncnc3nc[nH]c23)C1 (stereo not given)	nt	nt	nt	nt	-8	-3%
NC(=O)CCC[C@H]1NC[C@@H]2C[C@H]1CN(Cc1ccccc1)C2	nt	nt	nt	nt	nt	13%
COc1ccc(OCC2(C)COc3ccc(C(=O)Nc4ccc(OC)nc4)cc3N2)cc1 (stereo not given)	nt	nt	nt	nt	nt	8%[176 µM]
COc1ccc(NC(=O)NCCCN2CCCC2=O)cc1	?	-2	36	-1%	-17	476%
O=C(O)CCC(=O)N1N=C(c2cccs2)CC1c1cn(-c2ccccc2)nc1-c1ccccc1 (stereo not given)	?	-5	23	14µM*	-4	3%
O=[N+]([O-])c1ccc(Nc2cccc3ccccc23)nc1	nt	nt	nt	nt	11	?
Cc1ccc(CN2C(=O)C(=O)c3cc(Br)cc(C)c32)cc1	nt	nt	nt	-2%	15	14µM*
CSc1cccc(N=Cc2ccc(-c3ccccc3Cl)o2)c1	nt	nt	nt	nt	24	?
CC(C)c1ccc(NC(=O)NCC(O)c2ccccc2F)cc1 (stereo not given)	nt	nt	nt	nt	0	0%
c1cncc(-c2nc(-c3ccc(OC4CNC4)cc3)no2)c1	nt	nt	nt	nt	nt	-4%
CCc1noc(-c2ccn3c(CNC(=O)c4ccc(F)cc4)nnc3c2)n1	nt	nt	nt	nt	nt	11%
O=C(NCc1ccccc1)N1CCN(c2ccccc2)CC1	-2%	-7	-17	nt	-12	?
